From PubChem
Sampled rows, rich in hits. Any-hit rate of the full collection: about 10%.
G9a inh: qHTS Assay for Inhibitors of Histone Lysine Methyltransferase G9a; Histone-lysine N-methyltransferase EHMT2 (Homo sapiens), Q96KQ7; G9a H3K9 monomethylation, AlphaScreen, 2 h; Potency, µM (top dose mostly 102 µM), for inactives: top-dose activity, negative = inhibition, most hits filed as inhibitors; 350,000 tested, 8.8% active; AID 504332, 2011; note: % is set by controls: 0 for no effect and ±100 for the full control effect; nearly all actives have a fitted effect of over 75% in size
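AlphaScreen read-out: biotin-H3K9 peptide (500 nM) methylation by 20 nM enzyme with 20 uM SAM, 2 h at room temperature after 15 min compound preincubation; anti-monomethyl H3K9 antibody plus donor/acceptor beads, 10 min dark.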
JMJD2A Tudor: qHTS Assay for Inhibitors of JMJD2A-Tudor Domain | Potency, µM (highest dose often 114 µM), for inactives: at the top dose activity change, negative = inhibition, actives largely listed as inhibitors | Lysine-specific demethylase 4A (Homo sapiens), O75164 | AID 504339, 2011 | AlphaScreen JMJD2A-Tudor / H3K4me3 peptide binding | 390,000 tested, 4.4% active; note: % is set by controls: 0 for no effect and ±100 for the full control effect; nearly all actives have a fitted effect of over 50% in size
GLS inhibitor: qHTS for Inhibitors of Glutaminase (GLS) | Potency, µM (highest dose often 45.5 µM), without a hit: top-dose activity change, negative = inhibition, actives largely listed as inhibitors | GLS enzymatic activity, qHTS titration | Glutaminase kidney isoform, mitochondrial (Homo sapiens), O94925 | 410,000 tested, 0.21% active; note: % is set by controls: 0 for no effect and ±100 for the full control effect
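Enzyme dispensed in phosphate buffer (45 mM, pH 8.2, 0.02% Tween-20), compounds pinned in, then 1 mM L-glutamine solution and the glutamate oxidase–HRP–Amplex Red mix added; fluorescence read immediately and again after 30 min at room temperature.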
HP1b chromo inh: HTS for Inhibitors of HP1-beta Chromodomain Interactions with Methylated Histone Tails; AlphaScreen HP1-beta / biotin-H3K9me3 peptide binding; Potency, µM (top dose mostly 114 µM), without a hit: top-dose activity change, negative = inhibition, most hits filed as inhibitors; 390,000 tested, 0.56% active; AID 540317, 2011; note: nearly all actives have a fitted effect of over 70% in size
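HP1-beta protein (50 nM final) preincubated 30 min at room temperature with biotinylated H3(1-18)K9me3 peptide (50 nM) in PBS pH 7.4, 0.01% Tween-20, then compound added for 30 min. AlphaScreen streptavidin donor/nickel chelate acceptor beads (10 ug/mL final), 30 min dark, luminescence read.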
L3MBTL1 block: qHTS Assay for the Inhibitors of L3MBTL1; AlphaScreen L3MBTL1–H3K9me1 peptide binding; Potency, µM (series often up to 57.1 µM), without a hit: top-dose activity, negative = inhibition, most hits filed as inhibitors; Lethal(3)malignant brain tumor-like protein 1 (Homo sapiens), Q9Y468; AID 485360, 2010; 230,000 tested, 0.66% active; note: % is set by controls: 0 for no effect and ±100 for the full control effect; nearly all actives have a fitted effect of over 60% in size
Target sequence (Q9Y468 whole entry, looked up): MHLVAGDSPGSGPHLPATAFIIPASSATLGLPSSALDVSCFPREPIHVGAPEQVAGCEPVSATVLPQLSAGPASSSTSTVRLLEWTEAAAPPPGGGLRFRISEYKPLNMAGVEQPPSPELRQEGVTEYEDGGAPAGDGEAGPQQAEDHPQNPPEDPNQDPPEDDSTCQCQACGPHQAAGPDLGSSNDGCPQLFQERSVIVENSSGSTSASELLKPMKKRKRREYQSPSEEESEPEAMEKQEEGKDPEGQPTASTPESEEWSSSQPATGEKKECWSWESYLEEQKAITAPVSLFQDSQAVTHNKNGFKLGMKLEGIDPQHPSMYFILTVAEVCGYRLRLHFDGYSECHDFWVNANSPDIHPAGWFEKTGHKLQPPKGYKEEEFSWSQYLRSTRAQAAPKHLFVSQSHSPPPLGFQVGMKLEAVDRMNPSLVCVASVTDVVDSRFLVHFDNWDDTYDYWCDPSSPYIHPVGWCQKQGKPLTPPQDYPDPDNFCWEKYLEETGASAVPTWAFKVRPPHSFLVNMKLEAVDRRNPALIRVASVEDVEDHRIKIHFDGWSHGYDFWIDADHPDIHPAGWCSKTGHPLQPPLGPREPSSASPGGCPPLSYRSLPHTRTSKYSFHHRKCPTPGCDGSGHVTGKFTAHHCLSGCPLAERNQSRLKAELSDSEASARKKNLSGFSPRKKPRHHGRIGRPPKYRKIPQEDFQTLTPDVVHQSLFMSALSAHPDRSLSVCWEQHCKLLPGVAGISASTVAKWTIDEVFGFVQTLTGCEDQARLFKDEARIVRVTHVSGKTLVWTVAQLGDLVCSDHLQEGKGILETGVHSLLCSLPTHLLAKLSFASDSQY
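Displacement of a biotinylated histone H3(1-15) peptide monomethylated at Lys9 (75 nM) from L3MBTL1 (50 nM) was measured by AlphaScreen after a 30 min room-temperature compound incubation; cefsulodin titration served as intraplate control.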
BAZ2B block: qHTS Assay for Inhibitors of BAZ2B; Bromodomain adjacent to zinc finger domain protein 2B (Homo sapiens), Q9UIF8; AlphaScreen BAZ2B-H3K14Ac peptide displacement; Potency, µM (doses to about 114 µM), without a hit: at the highest dose activity change, negative = inhibition, actives largely listed as inhibitors; 360,000 tested, 4.4% active; note: % is set by controls: 0 for no effect and ±100 for the full control effect; nearly all actives have a fitted effect of over 60% in size
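AlphaScreen displacement: compounds (up to 110uM) incubated 30 min at room temperature with a preformed 50 nM BAZ2B/50 nM biotinylated H3K14Ac peptide complex in PBS pH 7.4 with Tween-20. Donor and acceptor beads at 10 ug/mL final added, 20 min light-protected before reading.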
Active calls of the source: *; ? = inconclusive; . = no result shown; [ ] = another dose, or the depositor's remark. Calls come from the whole dose curve; as a rule, active = well fitted curve in the direction sought with a large enough effect; inconclusive = small, poorly fitted or top-dose-only effect, or another doubt; inactive = no such curve, though single readings can be large; an effect the other way counts as inactive or inconclusive. Potency is the fitted concentration of half-maximal effect.

SMILES | G9a inh | JMJD2A Tudor | GLS inhibitor | HP1b chromo inh | L3MBTL1 block | BAZ2B block
O=c1[nH][nH]c(=S)n1C1CCCCC1 | 1.1µM* | 2.5µM* | ? | 3.5µM* | 4% | 25µM*
Cc1oc(=O)c(NC(=O)c2ccccc2)cc1C(N)=O | -6% | -6%[11.4 µM] | 8% | 42% | 7% | -1%
O=C(Oc1ccc2ccccc2c1Cl)N1CCCCCC1 | 82%[59 µM] | 29% | -3% | 89% | 32% | 61%
Cc1csc2nc(COC(=O)c3cccc(NC(=O)c4cccc(Cl)c4)c3)cc(=O)n12 | 11%[59 µM] | -23% | -2% | 26% | . | -3%
O=C(CSc1ncc(-c2ccccc2)[nH]1)Nc1ccc(Cl)cc1 | ? | ? | 18% | -1% | . | -34%
COc1ccc(CN2CCCCC2c2cccnc2)c(OC)c1C (stereo unspecified) | 79µM* | -32% | -10% | 14% | -1% | ?
CN(C)CCCNC(=O)/C(=C\c1ccc(-c2cccc([N+](=O)[O-])c2)o1)NC(=O)c1ccccc1 | 50µM* | ? | ? | -5% | -2% | -39%
CCOC(=O)NC1(NCC(C)C)Oc2ccccc2O1 | 0.89µM* | ? | 51% | -14% | . | 0%
CCC1=C[C@@H]2CN(C1)Cc1c([nH]c3ccccc13)[C@@](C(=O)OC)(c1cc3c(cc1OC)N(C)[C@@H]1[C@@](O)(C(=O)OC)[C@H](OC(C)=O)[C@]4(CC)C=CCN5CC[C@]31[C@@H]54)C2 | ? | . | 22% | . | . | .
Oc1c(Cl)cc(Cl)cc1C=Nc1ccc(N2CCOCC2)cc1 | ? | -3% | ? | 32% | . | -21%
Cc1cc(-n2c(C)cc(C(=O)CN3C(=O)C(=O)N(C)C3=O)c2C)no1 | . | -12% | 0% | 19% | 4% | .
CC(=O)c1ccccc1OCC(O)CN1CCN(c2ccccn2)CC1 (stereo unspecified) | . | -22% | 8% | 30% | . | -30%
COC(=O)N/N=C/c1cc(N=Nc2ccccc2Cl)ccc1O | -24% | ? | 7% | 33% | -20% | ?
O=C(NC(=S)Nc1ccccc1N1CCCC1)c1ccc(F)cc1 | 32µM* | 35µM* | 33% | 50µM* | -5%[11.4 µM] | 25µM*
O=C(C1CCN(Cc2ccccc2O)CC1)N1CCN(Cc2ccc3c(c2)OCO3)CC1 | 6.3µM* | 2.8µM* | 22% | ? | . | ?
CCOc1ccccc1CNC(=O)CN1C(=O)CCCc2ccccc21 | 6%[59 µM] | -10% | -7% | 23% | . | -17%
CCOc1ccc(Cn2cc(F)c(=O)[nH]c2=O)cc1 | . | -24% | 1% | 30% | 1% | 0%
CCn1c(SCC(=O)c2ccc(C)cc2)nnc1-c1ccoc1C | 50µM* | -15% | 11% | 33% | 5% | 10%
CC(/C=N/n1c(-c2ccc(C)cc2)n[nH]c1=S)=C\c1ccco1 | 1.3µM* | ? | -13% | ? | -14% | -29%
O=C(O)c1cn[nH]c1-c1cccc([N+](=O)[O-])c1 | 35µM* | -29% | 12% | 2% | . | -22%
COc1ccc(NC(C)=O)cc1NC(=O)CN1CCN(CC(=O)Nc2ccccc2Cl)CC1 | . | -4% | -1% | 62% | ? | -6%
CNc1nc(CC(C)=O)ns1 | 79µM* | -16% | 5% | 23% | -10% | -20%
COCCCNCCOc1ccc(C)cc1[N+](=O)[O-] | 14µM* | 1µM* | 0% | ? | 9% | ?
O=C(CSc1nnc(-c2ccco2)o1)c1ccc(F)c(F)c1 | 2% | -14% | 2% | 36% | -4% | 7%
C=CCOc1ccc(CNc2ccc3[nH]c(=O)[nH]c3c2)cc1OCC | ? | ? | ? | -16% | -11% | -29%
SMILES | G9a inh | JMJD2A Tudor | GLS inhibitor | HP1b chromo inh | L3MBTL1 block | BAZ2B block
Cc1oc2ncn(CC(C)C)c(=O)c2c1C(=O)NCc1cccc(Cl)c1 | -1%[59 µM] | 13% | 3% | 36% | . | 11%[57.1 µM]
O=C(NCc1ccc(F)cc1)c1ccc(NC(=O)N2CC3CCCN3c3ccccc32)cc1 (stereo unspecified) | 18%[59 µM] | ? | 26% | -9% | . | 8%
Cc1ccc(C(=O)N/C(=C\c2ccc(-c3cccc([N+](=O)[O-])c3)o2)C(=O)NCCCN(C)C)cc1 | 50µM* | -25% | 1% | 3% | -1% | -38%
Cc1ccc(NCCCn2cnc3c(OCc4ccccc4)ncnc32)cc1C | . | 50µM* | 4% | ? | . | .
O=C(c1noc2c1CCCC2)N1CCc2c([nH]c3ccccc23)C1c1ccccn1 (stereo unspecified) | 50µM* | ? | -6% | ? | -12% | ?
COc1ccc(N2CCN(CCCNC(=O)C(=O)c3c[nH]c4ccccc34)CC2)cc1 | 40µM* | 28µM* | 22% | 50µM* | . | 14µM*
CCOc1ccc(NC(=O)CN2CCN(CC(=O)Nc3ccc(OC)cc3OC)CC2)cc1 | ? | -20% | -1% | 72% | . | -11%
Cc1ccc(N=Cc2sc(O)c3ccccc23)c(C)c1 | 8.9µM* | -6% | 7% | -4% | -3% | 14%
c1ccc(-c2nc(N3CCCCCC3)c3ccccc3n2)nc1 | -31% | ? | 19% | 36% | ? | 50µM*
COc1ccc(-c2c(C#N)c(SCC(=O)Nc3cccc(Cl)c3)nc(C)c2C(=O)Nc2ccccc2)cc1OC | -2%[59 µM] | -13% | -3% | 34% | . | 3%
COc1ccc2sc(N(CCCN(C)C)C(=O)c3ccc(S(=O)(=O)N4CCc5ccccc5C4)cc3)nc2c1 | 32µM* | 56µM* | 3% | -25% | -13% | -39%
COc1ccc(/C=C/C(=O)NCCCN2CCOCC2)cc1 | -6% | 4% | -3% | 24% | . | -8%
